Screens (PubChem BioAssay)
An excerpt weighted towards active compounds, which were near 19% of everything screened.
KB-V1 MDR tox – qHTS assay for MDR1-selective chemotherapeutics: Primary screen using the drug-selected MDR subline cells KB-V1. KB-V1 MDR cells viability, CellTiter-Glo, 72 h. Potency, µM (series often up to 46.1 µM), actives largely listed as cytotoxic. 400,000 tested, 3.4% active; further: nearly all actives have a fitted effect of over 60% in size
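Following 72 h at 37 degrees C with compound, KB-V1 cell viability was read by CellTiter-Glo luminescence, medium being phenol-red-free DMEM plus 10% FBS; concentration-response parameters came from normalized, curve-fitted qHTS data.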
KB-3-1 cytotox – qHTS assay for MDR1-selective chemotherapeutics: Primary screen using the parental adenocarcinoma cell KB-3-1; 400,000 tested, 1.4% active; KB-3-1 viability, CellTiter-Glo ATP luminescence, 72 h; Potency, µM (doses to about 46.1 µM), hits mostly cytotoxic; AID 1347075, 2019; further: nearly all actives have a fitted effect of over 60% in size
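Cells are dispensed, compounds pinned in, plates held at 37 °C for 72 h, then CellTiter-Glo is added and luminescence read after 10 minutes. Cell line: parental KB-3-1 in phenol-red-free DMEM, 10% FBS.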
HT1080-NT tox – qHTS for induction of synthetic lethality in tumor cells producing 2HG: qHTS for the HT-1080-NT fibrosarcoma cell line. HT-1080-NT fibrosarcoma viability, CellTiter-Glo ATP luminescence, 48 h. Potency, µM (series often up to 46.1 µM), hits mostly cytotoxic. 360,000 tested, 1.6% active;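 further: NT is the 2HG producing partner of a matched IDH1 knockdown line; nearly all actives have a fitted effect of over 55% in size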
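Fibrosarcoma NT cells, 750 per well in 5% FBS RPMI, were exposed to compound for 48 hours. Viability: CellTiter-Glo luminescence.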
TDP1 cell CPT – qHTS for Inhibitors of human tyrosyl-DNA phosphodiesterase 1 (TDP1): qHTS in cells in presence of CPT; chicken DT40 Tdp1-/-;hTDP1 cells + 20 nM CPT, ATP luminescence, 48 h; Potency, µM (series often up to 46.2 µM), usual class: inhibitors; 420,000 tested, 12% active; further: nearly all actives have a fitted effect of over 55% in size
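Cell growth measured by CellTiter-Glo luminescence after a minimum 48 h, 37 C compound exposure with 20 nM CPT in Tdp1-knockout DT40 cells stably expressing hTDP1, seeded 400/well; qHTS titration format.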
DT40 TDP1 no CPT – qHTS for Inhibitors of human tyrosyl-DNA phosphodiesterase 1 (TDP1): qHTS in cells in absence of CPT; AID 686978, 2013; Potency, µM (highest dose often 46.2 µM), most hits filed as inhibitors; 420,000 tested, 15% active; DT40 Tdp1-/- hTDP1 cells, no CPT, ATP luminescence, 48 h; further: nearly all actives have a fitted effect of over 55% in size
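Growth kinetics read by CellTiter-Glo luminescence after ≥48 hr at 37 °C. Cells: DT40 Tdp1-/- stably carrying human TDP1, 400 per well, compound exposure in the absence of CPT (DMSO vehicle).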
HT1080 IDH1KD tx – qHTS for induction of synthetic lethality in tumor cells producing 2HG: qHTS for the HT-1080-IDH1KD cell line; HT-1080 IDH1 knockdown viability, ATP luminescence, 48 h; Potency, µM (doses to about 46.1 µM), usual class: cytotoxic; 360,000 tested, 2% active
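Assay cells: HT-1080 with IDH1 knockdown, 750 per well, RPMI/5% FBS. Exposure: 48 h at 37 °C following 2 h pre-incubation. Read: CellTiter-Glo luminescence; fitted concentration-response, curve class assigned.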
Large screens that a line does not name were inactive. The call rests on the fitted dose curve; in most records, active means well fitted curve in the direction sought with a large enough effect; inconclusive means small, poorly fitted or top-dose-only effect, or another doubt; inactive means no such curve, though single readings can be large; an effect the other way counts as inactive or inconclusive.

Cc1nnc2c3ccccc3c(-c3cccc4ccccc34)nn12	KB-V1 MDR tox 12µM, DT40 TDP1 no CPT inconclusive
CN(C)C1(CNC(=O)COc2ccc(C(C)(C)C)cc2)CCCCC1	TDP1 cell CPT inconclusive, DT40 TDP1 no CPT inconclusive (no result: HT1080-NT tox, HT1080 IDH1KD tx)
COc1ccc(NC(=O)C2(C)CCN2C(=O)CC2CCCC2)cc1OC (stereo not given)	KB-V1 MDR tox inconclusive, HT1080 IDH1KD tx inconclusive
COc1cccc(OC)c1NC(=O)c1ccc(-c2cc(Cl)ccc2Cl)o1	KB-V1 MDR tox inconclusive, HT1080-NT tox inconclusive, TDP1 cell CPT inconclusive, DT40 TDP1 no CPT inconclusive, HT1080 IDH1KD tx inconclusive
Cc1cc(CC(C)C)n(-c2nc3ccccc3c(=O)n2OCC(=O)N(C)C)n1	none
CCC(=O)N1CCCC(C)(C(=O)Nc2ccc3oc(CC)nc3c2)C1 (stereo not given)	none
CCOc1cc(N2CCOCC2)c(OCC)cc1NC(=O)c1cc(-c2ccco2)nc2ccccc12	TDP1 cell CPT inconclusive, DT40 TDP1 no CPT 23µM
COc1cc2c(cc1OC)CN(C(=O)c1cc(S(=O)(=O)N3CCOCC3)ccc1C)CC2	DT40 TDP1 no CPT inconclusive
COc1cc(/C=C2\CCC/C(=C\c3ccc(O)c(OC)c3)C2=O)ccc1O	KB-V1 MDR tox inconclusive, KB-3-1 cytotox inconclusive, HT1080-NT tox 18µM, TDP1 cell CPT 7.1µM, DT40 TDP1 no CPT 8.2µM, HT1080 IDH1KD tx 5.8µM
O=C(CCC(=O)N1CCOCC1)c1ccc(F)cc1	none
O=C(Nc1cc(S(=O)(=O)Nc2ccc(Cl)cc2)ccc1N1CCCCC1)c1ccc(F)cc1	HT1080-NT tox inconclusive, TDP1 cell CPT 21µM, DT40 TDP1 no CPT 18µM, HT1080 IDH1KD tx inconclusive
COc1cc(OC)c2c(C)c(CC(=O)N3CCCCC3)c(=O)oc2c1	none (no result: HT1080-NT tox, HT1080 IDH1KD tx)
Cc1ccccc1N1C(=O)[C@@H]2Cc3ccccc3CN2C1=O	KB-V1 MDR tox 16µM
C=CC[C@@H](CC(=O)N[C@@H](CO)Cc1ccccc1)C(=O)N[C@H](COC(=O)[C@@H](CC=C)CC(=O)OC(C)(C)C)Cc1c[nH]c2ccccc12	HT1080-NT tox inconclusive, TDP1 cell CPT 16µM, DT40 TDP1 no CPT 3.7µM, HT1080 IDH1KD tx inconclusive
CCOc1cc(/C=C2\SC(=O)N(c3ccc(O)cc3)C2=O)ccc1O	TDP1 cell CPT inconclusive, DT40 TDP1 no CPT inconclusive
COc1ccc(C=NNC(=O)NN=Cc2ccc(OC)c(OC)c2)cc1OC	KB-V1 MDR tox inconclusive, KB-3-1 cytotox inconclusive, HT1080-NT tox inconclusive, TDP1 cell CPT inconclusive, DT40 TDP1 no CPT 20.6µM, HT1080 IDH1KD tx inconclusive
O=C(NCC1Cc2cccc(-c3cccnc3)c2O1)c1cc(-c2ccccc2)n[nH]1 (stereo not given)	DT40 TDP1 no CPT inconclusive (no result: KB-V1 MDR tox, KB-3-1 cytotox, HT1080-NT tox, HT1080 IDH1KD tx)
CSc1ncccc1C(=O)Nc1cccc(S(=O)(=O)N2CCCCCC2)c1	TDP1 cell CPT inconclusive, DT40 TDP1 no CPT 29µM
NCCCC(=O)N1c2ccccc2Sc2ccc(Cl)cc21	HT1080-NT tox inconclusive, TDP1 cell CPT inconclusive, DT40 TDP1 no CPT 23µM, HT1080 IDH1KD tx inconclusive
Cc1ccc(C2CC(c3ccc(NS(C)(=O)=O)cc3)=NN2C(=O)c2ccco2)cc1 (stereo not given)	DT40 TDP1 no CPT inconclusive
O=C(COC(=O)c1cc(=O)[nH]c2ccccc12)NCc1ccccc1	none
CSc1nc2ccc(NC(=O)COc3ccccc3F)cc2s1	DT40 TDP1 no CPT inconclusive
Cn1c(=O)c2c(ncn2CC(O)CNc2ccc(Br)cc2)n(C)c1=O (stereo not given)	DT40 TDP1 no CPT inconclusive
Cc1cccc(N2CCN(C(=O)Cn3ccc4ccccc4c3=O)CC2)c1C	TDP1 cell CPT 13µM, DT40 TDP1 no CPT inconclusive, HT1080 IDH1KD tx inconclusive
Cc1nc(N2N=C3/C(=C/c4ccc(F)cc4)CCCC3C2c2ccc(F)cc2)sc1C(=O)N(C)C (stereo not given)	KB-V1 MDR tox 21µM, KB-3-1 cytotox inconclusive, TDP1 cell CPT inconclusive, DT40 TDP1 no CPT 29µM
CC(C)Cc1nnc(NC(=O)CCC(=O)N2CCN(Cc3ccc(F)cc3)CC2)s1	TDP1 cell CPT inconclusive
COc1ccc(N(CC(=O)Nc2cc(C)ccc2OC)S(=O)(=O)c2c(C)noc2C)cc1	KB-V1 MDR tox 9.2µM, KB-3-1 cytotox inconclusive, HT1080-NT tox inconclusive, TDP1 cell CPT 23.1µM, DT40 TDP1 no CPT inconclusive, HT1080 IDH1KD tx inconclusive
